# Experimental data: PubChem BioAssay
# Where “and” joins values, the source holds several entries; their conditions need not be identical. Equal entries are not always repeated. For some of these results: Measured potencies and affinities stand elsewhere. Calls of active or inactive are those of the source. Unless noted, the rule behind the calls is not given here.
# How the values were obtained:
# [1] = blockers of polyQ-driven CASP3 activation – cell-based (AID 1583); conditions: polyglutamine-induced caspase-3 activation, cell assay; stronger effect = higher value;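 tested at 10 µM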
# [2] = yeast 75Q aggregation reduction – 75Q-TubU reporter (AID 1593); conditions: Yeast 75Q polyglutamine aggregation reporter
# [3] = restoration of touch response, mutant HTT neurons – whole organism, C. elegans mechanosensory neurons, N-terminal huntingtin (AID 1599); conditions: C. elegans polyQ-huntingtin mechanosensory neurons, stronger effect = higher value
# [4] = blockers of cytochrome c efflux from mitochondria – biochemical, purified mitochondria (AID 1603); conditions: stronger effect = lower value;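 note: mouse liver mitochondria challenged with calcium chloride; signal normalized to the plate average as 100%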
# [5] = polyglutamine aggregate formation blockers (AID 1604); conditions: polyglutamine-induced protein aggregation inhibition assay; stronger effect = higher value; tested at 2.5 µM
# [6] = glutamate transport activators, MN-1 cells, MN-1 cell line (AID 1612); conditions: MN-1 motor neuron cells, stronger effect = higher value;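 note: tested at 1 µM final; 0% = mean of DMSO vehicle wells on each plate; positive means more glutamate uptake than control and negative means less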
# [7] = 75Q-TubH aggregate inhibition, S. cerevisiae, yeast (AID 1616); conditions: S. cerevisiae 75Q-TubH polyglutamine aggregation suppression; stronger effect = higher value
# [8] = compounds altering viability of human ES cells (AID 493140); conditions: human embryonic stem cell survival screen; stronger effect = higher value;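 note: cells exposed to compounds for four days before counting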
# [9] = signal quenchers or enhancers, Cy5 substrate/SSB – biochemical, NIH Clinical Collection, E. coli SSB, artefact control for HCV NS3 helicase inhibitor project (AID 743268); conditions: Cy5-oligo bound E. coli SSB, fluorescence interference
# [10] = system: Hepatitis C virus NS3 helicase; assay: blockers of NS3h binding to DNA – biochemical, fluorescence polarization, NIH Clinical Collection, primary screen (AID 743270); conditions: NS3 helicase binding to Cy5-dT15 DNA, stronger effect = higher value, concentration not given here
# [11] = biological target: Single-stranded DNA-binding protein (Escherichia coli (strain K12)) (UniProt P0AGE0); assay: SSB-ssDNA binding inhibitors – biochemical, fluorescence polarization, NIH Clinical Collection, counter-screen for HCV NS3 helicase inhibitor project (AID 743271; in the data active = inhibition above about 28%); conditions: E. coli SSB-DNA binding, stronger effect = higher value, concentration not given here
# [12] = compounds distorting NS3 helicase fluorescence signal – biochemical, NIH Clinical Collection, artefact control for HCV NS3 helicase inhibitor project (AID 743272); conditions: fluorescence interference counterscreen, HCV NS3 helicase assay; stronger effect = lower value;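 note: HCV NS3 helicase with a Cy5 labelled single stranded DNA probe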
# [13] = modulation of C. elegans fzo-1 (AID 1259413);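 note: fzo-1 mutant C. elegans worms in liquid wells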; conditions: C. elegans fzo-1 modulator screen, mean read-out; stronger effect = higher value
# [14] = galactose survival enhancers in mitochondrial complex I cybrids – cell-based, galactose medium, ATP luminescence, primary screen (AID 1645843;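 active = z-score of at least 1.8 in each of two replicates, scored against plate mean and spread of sample wells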;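 note: positive z means more ATP and so rescue of galactose-driven cybrid death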); conditions: complex I mutant cybrid cells, 72 h, stronger effect = higher value
# [15] = system: F380Y/beta1; assay: BK channel mutant inhibitors and activators – cell-based, U2OS BacMam, thallium flux, beta subunits, selectivity assay, profiling panel (AID 1259406;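 active = thallium flux through the channel raised or lowered by more than 3 SD from vehicle-only wells, actives on both sides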;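 note: initial slope of Thallos dye fluorescence rise after thallium is added; log ratio against the mean of 0.3% DMSO vehicle wells on the same plate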); conditions: U2OS BacMam BK variants, at 30 µM
# [16] = system: F380Y/beta4; assay: as above; conditions: U2OS BacMam BK variants, at 30 µM
# [17] = system: R275C/beta4; assay: as above; conditions: U2OS BacMam BK variants, at 30 µM
# [18] = system: R275C/Slo1WT/beta2; assay: as above; conditions: U2OS BacMam BK variants, at 30 µM
# [19] = blockers of cellular phospholipid synthesis – cell-based, LOPAC library, screen 4, primary screen (AID 1347384); conditions: animal cells, phospholipid biosynthesis inhibition screen; at 10 µM
# [20] = P. berghei load reduction in hepatocytes – cell-based, HepG2, luciferase luminescence, HepG2 viability, primary screen (AID 624349; in the data active = parasite load remaining mostly below about 12%, no sharp cut-off; inactive = mostly above about 10%;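 note: 100% = mean of DMSO negative control wells on the same plate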); conditions: P. berghei liver stage in HepG2, luciferase luminescence, concentration not given here; parasite load remaining: stronger effect = lower value; viability: measured here: HepG2 viability without parasites
smiles,measurement,setting,value
CCCc1cc(=O)[nH]c(=S)[nH]1,inhibition,[1],-28.5%
same,score,[2],1.06
same,rescue above control,[3],-2.2
same,cytochrome c release ratio,[4],1.02
same,inhibition of aggregation,[5],48%
same,glutamate uptake change,[6],4.57%
same,aggregation suppression score,[7],1.14
same,survival,[8],31.3 (inactive)
same,fluorescence ratio,[9],1.04 (inactive)
same,inhibition,[10],-1.36% (inactive)
same,inhibition,[11],0.29% (inactive)
same,fluorescence ratio,[12],0.97 (inactive)
same,mean signal,[13],248 (inactive)
same,z-score,[14],0.835 (inactive)
same,log fold change Tl+ flux,[15],-0.132 (active)
same,log fold change Tl+ flux,[16],0.0238 (inactive)
same,log fold change Tl+ flux,[17],-0.0141 (inactive)
same,log fold change Tl+ flux,[18],0.0488 (inactive)
CC1=NS(=O)(=O)c2cc(Cl)ccc2N1,survival,[8],11.5 (inactive)
same,fluorescence ratio,[9],1 (inactive)
same,inhibition,[10],5.94% (inactive)
same,inhibition,[11],4.52% (inactive)
same,fluorescence ratio,[12],0.99 (inactive)
same,mean signal,[13],242 (inactive)
same,outcome,[19],inactive
same,log fold change Tl+ flux,[15],-0.0354 (inactive)
same,log fold change Tl+ flux,[16],-0.0353 (inactive)
same,log fold change Tl+ flux,[17],0.0187 (inactive)
same,log fold change Tl+ flux,[18],0.0541 (inactive)
CC(C[N+](C)(C)C)OC(N)=O (stereo not given),inhibition,[1],18.5%
same,score,[2],1.26
same,rescue above control,[3],20.6
same,cytochrome c release ratio,[4],0.92
same,inhibition of aggregation,[5],-22.2%
same,glutamate uptake change,[6],-0.67%
same,aggregation suppression score,[7],1.26
same,survival,[8],18.5 (inactive)
same,fluorescence ratio,[9],1.06 (inactive)
same,inhibition,[10],-3.18% (inactive)
same,inhibition,[11],-1.24% (inactive)
same,fluorescence ratio,[12],1.01 (inactive)
same,mean signal,[13],276 (inactive)
same,outcome,[19],inactive
same,z-score,[14],-0.115 (inactive) and 0.415 (inactive) and 0.59 (inactive)
same,log fold change Tl+ flux,[15],0.0306 (inactive)
same,log fold change Tl+ flux,[16],0.00469 (inactive)
same,log fold change Tl+ flux,[17],0.043 (inactive)
same,log fold change Tl+ flux,[18],0.0355 (inactive)
COc1ccc(Cl)cc1C(=O)NCCc1ccc(S(=O)(=O)NC(=O)NC2CCCCC2)cc1,inhibition,[1],0.35%
same,score,[2],-0.18
same,cytochrome c release ratio,[4],1.09
same,inhibition of aggregation,[5],45%
same,glutamate uptake change,[6],34.4%
same,aggregation suppression score,[7],1.07
same,survival,[8],5.42 (inactive)
same,fluorescence ratio,[9],0.97 (inactive)
same,inhibition,[10],-2.27% (inactive)
same,inhibition,[11],1.05% (inactive)
same,fluorescence ratio,[12],0.97 (inactive)
same,mean signal,[13],242 (inactive)
same,outcome,[19],inactive
same,log fold change Tl+ flux,[15],0.119 (active)
same,log fold change Tl+ flux,[16],0.115 (active)
same,log fold change Tl+ flux,[17],0.162 (active)
same,log fold change Tl+ flux,[18],0.00644 (inactive)
NCCc1ccc(O)c(O)c1,inhibition,[1],12.5%
same,score,[2],1.44
same,rescue above control,[3],0.54
same,cytochrome c release ratio,[4],0.92
same,inhibition of aggregation,[5],81.4%
same,glutamate uptake change,[6],17.9%
same,aggregation suppression score,[7],1.6
same,parasite load remaining,[20],36.4% (inactive) and 34.7% (inactive) and 21% (inactive)
same,viability,[20],120% and 74.1% and 206%
same,fluorescence ratio,[9],0.93 (inactive)
same,inhibition,[10],-5.91% (inactive)
same,inhibition,[11],-2% (inactive)
same,fluorescence ratio,[12],0.96 (inactive)
same,mean signal,[13],263 (inactive)
same,outcome,[19],inactive
same,z-score,[14],-1.03 (inactive) and -1.31 (inactive)
same,log fold change Tl+ flux,[15],0.0356 (inactive)
same,log fold change Tl+ flux,[16],0.00195 (inactive)
same,log fold change Tl+ flux,[17],0.0461 (inactive)
same,log fold change Tl+ flux,[18],0.00323 (inactive)
CS(=O)(=O)OCCCCOS(C)(=O)=O,inhibition,[1],27.2%
same,score,[2],1.46
same,rescue above control,[3],-1.18
same,cytochrome c release ratio,[4],0.62
same,inhibition of aggregation,[5],54%
same,glutamate uptake change,[6],14.5%
same,aggregation suppression score,[7],1.4
same,parasite load remaining,[20],46.8% (inactive) and 102% (inactive) and 58% (inactive)
same,viability,[20],95.5% and 78.8% and 98.1%
same,fluorescence ratio,[9],1.02 (inactive)
same,inhibition,[10],-12.3% (inactive)
same,inhibition,[11],-0.48% (inactive)
same,fluorescence ratio,[12],0.92 (inactive)
same,mean signal,[13],241 (inactive)
same,z-score,[14],0.925 (inactive)
same,log fold change Tl+ flux,[15],0.0504 (inactive)
same,log fold change Tl+ flux,[16],0.00072 (inactive)
same,log fold change Tl+ flux,[17],-0.0126 (inactive)
same,log fold change Tl+ flux,[18],0.0135 (inactive)
CC12CC3CC(C)(C1)CC(N)(C3)C2,inhibition,[1],12.5%
same,score,[2],1.59
same,rescue above control,[3],-2.96
same,cytochrome c release ratio,[4],1.07
same,inhibition of aggregation,[5],35%
same,glutamate uptake change,[6],2.56%
same,aggregation suppression score,[7],1.45
same,survival,[8],11.7 (inactive)
same,fluorescence ratio,[9],1.02 (inactive)
same,inhibition,[10],-1.36% (inactive)
same,inhibition,[11],-0.48% (inactive)
same,fluorescence ratio,[12],1.02 (inactive)
same,mean signal,[13],254 (inactive)
same,outcome,[19],inactive
same,z-score,[14],-0.41 (inactive) and 0.5 (inactive) and -0.635 (inactive)
same,log fold change Tl+ flux,[15],0.0185 (inactive)
same,log fold change Tl+ flux,[16],0.00566 (inactive)
same,log fold change Tl+ flux,[17],0.0101 (inactive)
same,log fold change Tl+ flux,[18],-0.103 (inactive)
CC(=O)OCC(CCn1cnc2cnc(N)nc21)COC(C)=O,fluorescence ratio,[9],1.06 (inactive)
same,inhibition,[10],-1.98% (inactive)
same,inhibition,[11],-4.72% (inactive)
same,fluorescence ratio,[12],0.99 (inactive)
same,mean signal,[13],292 (inactive)
same,outcome,[19],inactive
same,z-score,[14],0.72 (inactive) and 0.425 (inactive) and 0.32 (inactive)
same,log fold change Tl+ flux,[15],0.035 (inactive)
same,log fold change Tl+ flux,[16],0.0232 (inactive)
same,log fold change Tl+ flux,[17],0.0276 (inactive)
same,log fold change Tl+ flux,[18],0.0386 (inactive)
N[C@@H](Cc1cc(I)c(Oc2cc(I)c(O)c(I)c2)c(I)c1)C(=O)O,fluorescence ratio,[9],0.87 (inactive)
same,inhibition,[10],0.45% (inactive)
same,inhibition,[11],0.29% (inactive)
same,fluorescence ratio,[12],0.88 (inactive)
same,mean signal,[13],252 (inactive)
same,z-score,[14],-1.38 (inactive) and -0.805 (inactive)
same,log fold change Tl+ flux,[15],0.13 (active)
same,log fold change Tl+ flux,[16],0.107 (active)
same,log fold change Tl+ flux,[17],0.234 (active)
same,log fold change Tl+ flux,[18],0.0236 (inactive)
CCN(CC)CCOC(=O)C1(C2CCCCC2)CCCCC1,inhibition,[1],-0.16%
same,score,[2],0.92
same,rescue above control,[3],8.2
same,cytochrome c release ratio,[4],0.58
same,inhibition of aggregation,[5],78.3%
same,glutamate uptake change,[6],-7.11%
same,aggregation suppression score,[7],1.04
same,survival,[8],16.2 (inactive)
same,fluorescence ratio,[9],1.01 (inactive)
same,inhibition,[10],-3.18% (inactive)
same,inhibition,[11],4.1% (inactive)
same,fluorescence ratio,[12],0.95 (inactive)
same,mean signal,[13],236 (inactive)
same,outcome,[19],inactive
same,z-score,[14],-0.95 (inactive) and -0.895 (inactive) and -2.66 (inactive)
same,log fold change Tl+ flux,[15],-0.0697 (inactive)
same,log fold change Tl+ flux,[16],-0.0157 (inactive)
same,log fold change Tl+ flux,[17],0.0991 (inactive)
same,log fold change Tl+ flux,[18],0.00259 (inactive)
CN(C)CCC[C@@]1(c2ccc(F)cc2)OCc2cc(C#N)ccc21,parasite load remaining,[20],78.9% (inactive) and 44.8% (inactive)
same,viability,[20],63.5% and 102%
same,fluorescence ratio,[9],1.05 (inactive)
same,inhibition,[10],-1.98% (inactive)
same,inhibition,[11],6.83% (inactive)
same,fluorescence ratio,[12],0.96 (inactive)
same,mean signal,[13],287 (inactive)
same,z-score,[14],0.15 (inactive) and 0.43 (inactive)
same,log fold change Tl+ flux,[15],-0.0013 (inactive)
same,log fold change Tl+ flux,[16],0.042 (inactive)
same,log fold change Tl+ flux,[17],0.0144 (inactive)
same,log fold change Tl+ flux,[18],0.0208 (inactive)
